Rows were chosen to be rich in hits. Some 1.8% of all compounds tested hit in one or more screens of this group.
p53ts 39C tox = kills p53ts cells at the nonpermissive temperature. H1299-p53A138V viability at 39C, ATP luminescence, 24 h. AID 902. Potency, µM (highest dose often 46.1 µM), usual class: cytotoxic. 1.5% of 130,000 active; further: nearly all actives have a fitted effect of over 55% in size
Peg3 imprint = genomic imprint erasure induction; mouse ES Peg3-LacZ reporter, beta-gal luminescence, 40 h; Potency, µM (top dose mostly 60.7 µM), usual class: activators; 0.02% of 110,000 active; AID 1948
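Gelatin-coated wells received 300 freshly trypsinized female ES cells with a Peg3LacZ-Neo reporter on the maternal allele, then incubated 40 hours at 37C. BetaGlo was added for 5 minutes at room temperature before a single luminescence read.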
p53ts 32C kill = p53ts cell cytotoxicity, permissive temperature; H1299-p53A138V at 32C, ATP luminescence viability, 24 h; AID 924; 0.93% of 130,000 active; Potency, µM (highest dose often 46.1 µM), most hits filed as cytotoxic; further: nearly all actives have a fitted effect of over 55% in size
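Cells: H1299 p53ts (A138V), 600/well, pre-incubated 16–30 h at 37C. Cpd up to 46 uM, 24 h, 32C. Readout: ATPlite luminescence, 20 min RT. Normalization: DMSO vs tamoxifen 100 uM. AC50 by Hill equation.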
IkB sig inh = suppresses IkB signaling in ABC-DLBCL reporter cells; Potency, µM (highest dose often 57.1 µM); 0.04% of 110,000 active; ABC-DLBCL IkBa-CBG/CBR dual luciferase ratio, 4 h; response scale: scaled: untreated 0%, proteasome inhibitor 100%; active means well fitted curve in the direction sought with a large enough effect in the signal ratio, not every such curve was filed as active; inconclusive means small, poorly fitted or top-dose-only effect, or a change in a side signal; the % refers to the signal ratio;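 further: the direction sought is a rising ratio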
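In this assay, an IκBα–CBG68 fusion accumulates when IKK-driven degradation is blocked; native CBR normalizes for cell number. OCI-Ly3 cells were treated 4 h with compound and doxycycline, then green and red light read after Chroma-Glo addition.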
Hits are given with their value; . = inactive; ? = inconclusive; / = not tested or not shown; [ ] = another dose, or the depositor's remark. Unless noted, the call rests on the fitted dose curve; in most records, active means well fitted curve in the direction sought with a large enough effect; inconclusive means small, poorly fitted or top-dose-only effect, or another doubt; inactive means no such curve, though single readings can be large; an effect the other way counts as inactive or inconclusive.

SMILES	p53ts 39C tox	Peg3 imprint	p53ts 32C kill	IkB sig inh
COc1ccc2c(c1)CCC1C2CC[C@]2(C)[C@H](NCCCCCCN3C(=O)C=CC3=O)CC[C@@H]12 (stereo partly drawn)	.	/	.	.
COc1ccc2nc(N3CCCC(C(=O)NCCCN4CCN(C)CC4)C3)sc2c1 (stereo not drawn)	10µM	.	12.6µM	.
Fc1ccc(Nc2nc3nonc3nc2Nc2cccc(C(F)(F)F)c2)cc1	12.6µM	.[10.9 µM]	?	?
CCOC(=O)c1cccc(NC(=O)CSc2nc3cc4ccccc4cc3[nH]2)c1	?	.[10.9 µM]	.	?
Cc1ccc(-c2nc3c(C)cccn3c2Nc2ccccc2C)s1	.	.[10.9 µM]	.	?
O=C(NCCO)c1ccc(Cc2nc3ccccc3[nH]2)cc1	.	/	.	/
Cc1cccc(OC(=O)c2cc(-c3ccc4c(c3)OCCO4)on2)c1C	?	.[10.9 µM]	20µM	.
CCN(CC)CCNC(=O)c1ccc2c(=O)n3nc(Nc4cccc(Cl)c4C)sc3nc2c1	20µM	.[10.9 µM]	?	.
CC(=O)c1ccc(S(=O)(=O)Nc2ccc(-c3ccc(N4CCCCC4)nn3)cc2)cc1	3.98µM	.[10.9 µM]	?	?
Cc1cc(N2CCN(C)CC2)nc2ccc(NC(=O)c3ccc(C(C)(C)C)cc3)cc12	20µM	.[10.9 µM]	16µM	?
c1ccc(-c2cccc(N3CC[C@@]4(CCCNC4)C3)c2)cc1	16µM	/	?	.[11.4 µM]
CC1CCN(c2ccc(-c3nc(-c4ccccc4)no3)cc2[N+](=O)[O-])CC1	22.4µM	.[10.9 µM]	.	?
Cc1ccc2c(c1)c1c3n2CCN[C@H]3CCC1	?	.	.	.
CN1/C(=C\C(=O)c2cccs2)Sc2ccccc21	10µM	.	10µM	?
COc1ccccc1Nc1nn2c(=O)c3ccc(C(=O)NCCc4ccccc4)cc3nc2s1	3.2µM	.[10.9 µM]	3.2µM	?
CCOc1ccc(N2C(=O)CC(SCCN)C2=O)cc1 (stereo not drawn)	13µM	/	13µM	.
CSCCNC(=O)c1ccc(C(C)(C)C)cc1	?	.	10µM	.
CCOc1ccc(NC(=O)c2sc3nc4c(cc3c2N)CCCCCC4)cc1	13µM	.[10.9 µM]	?	.
CCc1nnc(SCc2ccc(F)cc2Cl)c2cc3sccc3n12	.	.[10.9 µM]	.	.
O=c1oc2ccccc2cc1-c1cn2cc(Cc3ccccc3F)sc2n1	.	.[10.9 µM]	.	.
C/C(CCN1CCCc2nc(C)c(C)cc21)=N\O[C@@H](C)c1cc(-c2c(C)cc(C)cc2C)no1	.[9.22 µM]	/	.[9.22 µM]	/
CCOc1ccc(CNc2cc(C)nc3nc(-c4cccc(C)c4)nn23)cc1OC	7.94µM	.[10.9 µM]	.	?
Cc1ccc(NC(=O)c2cnn3c(C(F)F)cc(-c4ccccc4)nc23)cc1F	.	.[10.9 µM]	.	.
COc1ccc(C(=O)COC(=O)C(CC(C)C)N2C(=O)c3ccccc3C2=O)cc1 (stereo not drawn)	?	/	15.8µM	/
COc1cc(Nc2nc(SCc3ccccc3Cl)nc3ccccc23)cc(OC)c1	.	.[10.9 µM]	.	.
SMILES	p53ts 39C tox	Peg3 imprint	p53ts 32C kill	IkB sig inh
COc1cccc(OCc2nc3ccccc3n2C)c1	20µM	.[10.9 µM]	?	.
CSc1ncnc2nc[nH]c12	.	.	.	.
Cc1ccc(C(=O)Nc2ccc3c(c2)CCC3)o1	?	/	13µM	/
COc1ccc(Nc2c3c(nc4ccc(NC(=O)c5cc(Cl)ccc5OC)cc24)CCCC3)cc1OC	5.01µM	.[10.9 µM]	5.62µM	?
COc1ccccc1C(=O)Nc1c(C(=O)N(CCN(C)C)Cc2ccco2)oc2ccccc12	20µM	.[10.9 µM]	.	?
COc1cccc(OCc2nc3ccccc3n2Cc2ccccc2C)c1	?	.[10.9 µM]	.	?
COc1ccc(C(CNC(=O)COc2ccccc2C#N)N2CCOCC2)cc1 (stereo not drawn)	.	.	.	.
Cc1ccc(-c2nnc(Nc3ccccc3)o2)cc1	3.16µM	.	3.16µM	?
CCCCN(C)CC(O)Cn1cc(/C=C/C(=O)c2ccc(C)cc2)c2ccccc21 (stereo not drawn)	16µM	.[10.9 µM]	?	?
CCCCCNC(=O)c1ccc2c(c1)nc(C)n2-c1cccc(C)c1	20µM	.[10.9 µM]	.	.
COc1ccc(S(=O)(=O)Nc2cccc(-c3ccc(N4CCC(C)CC4)nn3)c2)c(OC)c1	15.8µM	.[10.9 µM]	10µM	?
O[Si@](CCCN1CCCCC1)(c1ccc(F)cc1)C1CCCCC1	?	/	.	.
O=C(O)[C@@H]1[C@@H](C(=O)O)[C@@]23CCCC2=C2CC[C@@]3(C(=O)O)[C@@]3(C(=O)O)C[C@@]213	/	.[10.9 µM]	/	/
O=c1ccc2cc(S(=O)(=O)Nc3ccc(F)c(Cl)c3)ccc2[nH]1	.	.[10.9 µM]	.	.
CCCCN(C)CC(O)Cn1cc(/C=C/C(=O)c2ccc(Br)cc2)c2ccccc21 (stereo not drawn)	?	.[10.9 µM]	?	?
COCC(=O)/C=C1\Sc2ccccc2N1C	.	.	.	.
CC(C)c1ccc(C2c3c(-c4ccccc4O)n[nH]c3C(=O)N2CCc2ccccc2)cc1 (stereo not drawn)	25.1µM	.[10.9 µM]	.	?
NCCCCNS(=O)(=O)c1ccc2c(Cl)cccc2c1	.	.	.	?
O=c1[nH]c(=O)n([C@H]2C[C@H](O)[C@H](CO)O2)cc1/C=C\Br	.	/	.	.
CC(C)OCCCNC(=O)CSc1c2c(nc3ccc(Cl)cc13)CCCC2	?	.[10.9 µM]	12.6µM	?
Cc1ccc2nc(/C(C#N)=C/c3cccc(Br)c3)[nH]c2c1	.	.[10.9 µM]	?	.
O=C(O)CCCCCC[C@@H]1C(=O)NC(=O)N1CC[C@@H](O)C1CCCCC1	/	/	/	.
COc1ccc(-n2c(SCC(=O)c3ccc(Cl)cc3)nc3c([nH]c4ccccc43)c2=O)cc1	.	.[10.9 µM]	.	.
COc1ccc(NC(=O)c2c(C)oc3ccc(O)c(CN4CCCC(C)C4)c23)cc1Cl (stereo not drawn)	31.6µM	.[10.9 µM]	?	?
Cc1ccc(Nc2nc3c(c(=O)[nH]2)CCCC3)cc1	.	/	.	/
SMILES	p53ts 39C tox	Peg3 imprint	p53ts 32C kill	IkB sig inh
COc1ccc(NC(=O)c2c(C)oc3ccc(O)c(CN4CCC(C)CC4)c23)cc1Cl	31.6µM	.[10.9 µM]	.	?
O=c1c(-c2cc(F)cc(F)c2)nc2cnc(N3CCNCC3)nc2n1Cc1ccc(F)cc1	?	.	?	.[11.4 µM]
Brc1ccccc1-c1nc(-c2ccccc2)no1	?	.	13µM	.
Cc1cc(OCCCn2c(CCNC(=O)C3CCCCC3)nc3ccccc32)ccc1Cl	13µM	.[10.9 µM]	?	?
CCCc1nn2cc(-c3ccc(C)c(C)c3)nc2s1	7.94µM	.[10.9 µM]	7.94µM	?
C[C@@H](NCCc1ccc(O)cc1)[C@@H](O)c1ccc(O)cc1	/	.	/	/
CCc1nnc(SCC(=O)N(C)c2ccccc2)c2cc3sccc3n12	25µM	.[10.9 µM]	.	?
Cc1ccccc1NC(=O)CSc1nc2ccccc2c2nc(CCn3c(C)nc4ccccc43)nn12	.	.[10.9 µM]	.	.
COc1cc(NS(=O)(=O)c2ccc3oc(=O)c4ncn(C)c4c3c2)cc(OC)c1	?	.[10.9 µM]	.	.
COc1ccccc1N=c1oc2cc(O)ccc2cc1C(N)=O	12.6µM	.	?	?
O=C(/C=C\Nc1ccc2c(c1)OCO2)c1ccccn1	2.5µM	.	1.6µM	?
COc1cc(Cl)c(C)cc1NC(=O)CCn1c(=O)c2cccn2c2cccnc21	.	.[10.9 µM]	.	.
